# Results taken from PubChem BioAssay (NCI).
# Compounds without any hit were thinned out: in the full panel of roughly 83,000, 20% have a hit.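 Results are percent growth after 48 hours of single-concentration exposure. 100 means growth as in untreated cells, lower positive values show inhibition; negative values down to -100 show cell death.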 Values without a mark were called inactive. Activity calls are given as the source filed them.
# Tested on: RPMI-8226 leukemia
# Assay: NCI-60 one-dose screen, 48 h (100 = growth as untreated, 0 = no growth, -100 = all killed)
# Settings: 10 µM unless noted
# Method: Growth inhibition of the RPMI-8226 human tumor cell line is measured as a screen for anti-cancer activity. Cells are grown in 96 well plates and exposed to the test compound for 48 hours. Compounds are tested at a single concentration, which is 10^-5 M for most compounds. The reported endpoint is percent growth (GI% or GIPRCNT), where numbers from 0 - 100% represent growth inhibition, and numbers from -100% - 0 represent cell death. For example, a value of 40 represents 60% growth inhibition. A value of 0 means no net growth occurred over the course of the experiment. A value of -40 indicates 40% of cells at the beginning of the experiment died by the end of the experiment. A value of -100 means all cells are dead at the end of the experiment.
# NCI-60 Human Tumor Cell Lines Screen was performed using the standard one-dose NCI protocol, which is described in more detail at https://dtp.cancer.gov/discovery_development/nci-60/default.htm.
# Compounds with GIPRCNT values below 10 were considered active. Activity score was based on GIPRCNT using the following formula: […]
# Score is 0 for GIPRCNT values of 100 or above, 50 for GIPRCNT values of 0, and 100 for GIPRCNT values of -100.
row,Compound,growth
1,O=C1CCCC1[n+]1ccccc1 (stereo not given),103%
2,Cc1sc2nc(NCCN)[nH]c(=O)c2c1C,110%
3,ClC(Cl)c1nc(-c2ccccc2)n2nc(-c3ccccc3)cc2n1,0.699% (active)
4,Cc1ccc(Cc2cnc(NC(=O)/C=C/c3ccc(C)o3)s2)cc1,26.8%
5,Nc1ncnc2c1N=C(c1ccc(Cl)cc1)CC(c1cccc(Nc3ccnc4cc(Cl)ccc34)c1)N2 (stereo not given),-20.5% (active)
6,CCN(CC)CCOc1ccc2c(-c3ccccc3)c(-c3ccc(OC)cc3)c(=O)oc2c1,48.8%
7,CN(C)CCCNC(=O)c1cncnc1Nc1ccc2c(ccn2Cc2cccc(F)c2)c1,86.3%
8,CNC(=O)Nc1ccc(-c2ccc3ncnc(Nc4cccc(Cl)c4)c3c2)cc1,55.1%
9,COc1ccc(C2CC(c3ccccc3)=NN2C(=O)c2cc(OC)c(OC)c(OC)c2)cc1O (stereo not given),-20.5% (active)
10,COc1cc(/C=C/c2cc(/C=C/c3ccc(O)c(OC)c3)n(C(=O)Nc3ccc(Cl)cc3)n2)ccc1O,2.91% (active)
11,CCOC(=O)c1[nH]cc2c1CCc1sc(Nc3ccccn3)nc1-2,45%
12,CCN(CCNc1ccc(C)c2sc3cc(Cl)ccc3c(=O)c12)CC(C)(C)O,49.4%
13,O=C1O[C@@H](c2ccccc2Cl)[C@@H]2c3cc4c(cc3CCN12)OCO4,94.4%
14,C#CCOc1cccc(Nc2ncnc3c2ncn3C2CCN(C(=O)CCl)C2)c1 (stereo not given),-49.8% (active)
15,C=C(C)[C@@H]1CC[C@]2(C(=O)N3CCNCC3)CC[C@]3(C)[C@H](CC[C@@H]4[C@@](C)(CCC(=O)N5CCNCC5)[C@H](C(=C)C)CC[C@]43C)[C@@H]12,12.1%
16,O=C(Nc1cccnc1Nc1ccc(Cl)cc1)c1cn(Cc2cccc(Oc3ccccc3)c2)nn1,40.9%
17,COc1cc(Cc2cc(-c3ccccc3)nn(Cc3ccccc3)c2=O)cc(OC)c1OC,24.8%
18,CC1=Nc2cnc(Nc3ccc(N4CCCCC4)cc3)nc2Nc2ccccc21,34.3%
19,COC(=O)c1ccc2c(c1)c1c(C)c3cnccc3c(C)c1n2C,-15.4% (active)
20,CC1(C)N=C(N)N=C(N)N1c1cc(Cl)ccc1Cl,107%

row,Compound,growth
1,CCCCNC(=O)c1ccc2c(c1)nc(-c1ccccc1)n2C1CCCCC1,88.3%
2,COC(=O)Cn1c2c(c3c(OC)cccc31)C(=O)c1ccccc1-2,85.3%
3,O=C(Cn1nc(-c2cccc3ccccc23)ccc1=O)NCc1cccc(Cl)c1,23.7% [50 µM]
4,N=C(N)c1ccc(-c2ccc(-c3cc(Cl)cc(Cl)c3)s2)s1,-26% (active)
5,C=CC(CC(c1ccccc1)(c1ccccc1)c1ccccc1)N(CC)CC (stereo not given),38.2%
6,CCCC(=O)NC(c1ccc2c(c1)OCO2)c1cc(Cl)c2cccnc2c1O (stereo not given),17.7%
7,Oc1nc(NCc2ccccc2)sc1/C=C1\C=Nc2ncccc21,87.1%
8,CC(C)(C)c1ccc(C(=O)N/N=C/c2ccc(O)cc2O)cc1,28.6%
9,Cc1ccc(S(=O)(=O)OCC#CCOS(=O)(=O)c2ccc(C)cc2)cc1,20.2%
10,N#CC1=C(N)Oc2c(sc3c(F)cccc23)C1c1ccc([N+](=O)[O-])cc1 (stereo not given),-9.41% (active)
11,COc1ccc(-c2cc(-c3cccnc3)nc3sc4c(N)c(C(C)=O)c(-c5ccccc5)nc4c23)cc1OC,53.7%
12,CC(=O)c1sc(-c2ccc(F)cc2)cc1O,105%
13,CSc1nc2ccc(C)cc2cc1/C=C1/C=C(c2ccccc2)NC1=O,57.3%
14,CCN1CCN(CCNc2nccc(-c3c(-c4ccc(F)c(O)c4)nc4occn34)n2)S1(=O)=O,-22.7% (active)
15,COc1ccc(/C=C2\c3cc(OC)c(OC)c(OC)c3CC[C@@H]2O)cc1F,28.1%
16,CCCCn1c(NC(C)=O)c(S(=O)(=O)c2ccccc2)c2nc3ccccc3nc21,107%
17,CSc1ccc2c3c(n(C[C@H](O)CO)c(=O)c2c1)-c1ccccc1C3=O,-17.3% (active)
18,CN1CC(c2ccc(Br)cc2)C(C(=O)c2ccc(Br)cc2)C12C(=O)Nc1ccccc12 (stereo not given),62.3%
19,O=S(Nc1ccccc1)c1ccc(Cl)cc1 (stereo not given),99.3%
20,O=C1C=CC2(O)OC/C(=C\c3ccccc3)C(O)=C2C1=O (stereo not given),0.943% (active)
